Assay results reported in PubChem BioAssay (NCI).
About 79,000 compounds went through this panel and 15% of them were active in at least one assay; those are over-represented in the sample as a whole. Active and inactive are the calls of the source. No stated cut-off is given here; in the data, active means growth inhibition above about 70%; inactive means the rest.

What was measured:
[1] = NCI Yeast Anticancer Drug Screen. Data for the rad50 strain (AID 155);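 further: 0% = growth of vehicle-only cultures of the same strain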; details: S. cerevisiae rad50 strain growth inhibition, hits give high values
Summary of the method: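 Compounds were tested on a yeast strain with an engineered DNA damage repair alteration; the reported value is growth inhibition normalised to vehicle treatment.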

[2] = NCI Yeast Anticancer Drug Screen. Data for the mec2-1 strain (AID 157); details: S. cerevisiae mec2-1 strain, hits give high values
Summary of the method: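 Vehicle-treated cultures served as reference for growth inhibition of compound-exposed mec2-1 yeast.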

[3] = NCI Yeast Anticancer Drug Screen. Data for the sgs1 mgt1 strain (AID 161);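 further: 0% = growth of cultures given vehicle only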; details: S. cerevisiae sgs1 mgt1 strain, hits give high values
Summary of the method: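 Test agents were incubated with a DNA-repair-mutant yeast strain. Growth was then read and compared against vehicle-treated controls.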

[4] = NCI Yeast Anticancer Drug Screen. Data for the cln2 rad14 strain (AID 165);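 further: 0% = growth equal to vehicle treated cultures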; details: S. cerevisiae cln2 rad14 strain, hits give high values
Summary of the method: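 Each compound was tested on cln2 rad14 yeast. Inhibition of growth was calculated against vehicle-exposed controls.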

[5] = NCI Yeast Anticancer Drug Screen. Data for the bub3 strain (AID 167); details: S. cerevisiae bub3 mutant strain, hits give high values
Summary of the method: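 Growth of a checkpoint-deficient yeast mutant is measured after compound exposure. Values represent inhibition relative to vehicle.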

[6] = NCI Yeast Anticancer Drug Screen. Data for the mlh1 rad18 strain (AID 175); details: S. cerevisiae mlh1 rad18 strain growth inhibition, hits give high values
Summary of the method: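 Vehicle-treated cultures served as the reference for growth inhibition in a yeast strain carrying DNA damage repair alterations exposed to each compound.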

[7] = at 5.0 µM (retest, dose inferred, filed as 0.5)
[8] = at 50.0 µM (retest, dose inferred, filed as 5.0)

Measured: growth inhibition

CC(C)CC[CH2][Pb]([CH2]CCC(C)C)([CH2]CCC(C)C)[O]C(=O)C(Cl)(Cl)Cl
active: [1]; [8] 98% | [1]; at 50.0 µM 99.1% | [2]; [8] 99% | [2]; at 50.0 µM 98.9% | [3]; [8] 94% | [3]; at 50.0 µM 98.4% | [4]; [8] 95% | [4]; at 50.0 µM 98.8% | [5]; [8] 98% | [5]; at 50.0 µM 99%
inactive: [1]; [7] 14% | [2]; [7] 8% | [3]; [7] 17% | [4]; [7] -1% | [5]; [7] 2%

O=P(c1ccccc1)(c1ccccc1)c1ccccc1.[Cl][Sn]([c]1ccccc1)([c]1ccccc1)[c]1ccccc1
active: [1]; [7] 99% | [1]; [8] 98% | [1]; at 50.0 µM 99.6% | [2]; [7] 97% | [2]; [8] 98% | [2]; at 50.0 µM 99.7% | [3]; [7] 99% | [3]; [8] 99% | [3]; at 50.0 µM 99.7% | [4]; [7] 99% | [4]; [8] 98% | [4]; at 50.0 µM 99.1% | [5]; [7] 99% | [5]; [8] 98% | [5]; at 50.0 µM 99.3% | [6]; [7] 99% | [6]; [8] 99% | [6]; at 50.0 µM 99.5%

C[AsH](C)CC[AsH](C)C.C[AsH](C)CC[AsH](C)C.C[AsH](C)CC[AsH](C)C.[Ni]
inactive: [2]; [7] 51% | [5]; [7] 68% | [6]; [7] 56%
active: [1]; [7] 79% | [1]; [8] 98% | [1]; at 50.0 µM 96.9% | [2]; [8] 99% | [2]; at 50.0 µM 95% | [3]; [7] 93% | [3]; [8] 99% | [3]; at 50.0 µM 96.7% | [4]; [7] 74% | [4]; [8] 97% | [4]; at 50.0 µM 93.5% | [5]; [8] 99% | [5]; at 50.0 µM 96.5% | [6]; [8] 99% | [6]; at 50.0 µM 96.5%

Clc1cc[c]([Tl][c]2ccc(Cl)cc2)cc1
active: [1]; [7] 94% | [1]; [8] 98% | [2]; [7] 97% | [2]; [8] 100% | [3]; [7] 90% | [3]; [8] 99% | [3]; at 50.0 µM 82.8% | [4]; [7] 92% | [4]; [8] 97% | [4]; at 50.0 µM 94.3% | [5]; [7] 95% | [5]; [8] 98% | [5]; at 50.0 µM 89.7%
inactive: [1]; at 50.0 µM 22.9% | [2]; at 50.0 µM 11.2%

C/C(=N\N=C(/[Se])N1CCC(C)CC1)c1ccccn1
inactive: [1]; [7] 27% | [2]; [7] 24% | [3]; [7] 9% | [4]; [7] 4% | [4]; [8] -9% | [4]; at 50.0 µM 47% | [5]; [7] 6% | [5]; [8] 20% | [6]; [7] 4%
active: [1]; [8] 94% | [1]; at 50.0 µM 94.5% | [2]; [8] 91% | [2]; at 50.0 µM 96% | [3]; [8] 71% | [3]; at 50.0 µM 99.2% | [5]; at 50.0 µM 84.5% | [6]; [8] 76% | [6]; at 50.0 µM 98%

C[C@@H]1C[C@H]2CC[C@H](O2)[C@H](C)C(=O)O[C@@H](C)C[C@@H]2CC[C@@H](O2)[C@@H](C)C(=O)O[C@H](C)C[C@H]2CC[C@H](O2)[C@H](C)C(=O)O[C@@H](C)C[C@@H]2CC[C@@H](O2)[C@@H](C)C(=O)O1
active: [1]; [8] 94% | [1]; at 50.0 µM 84.3% | [2]; [7] 78% | [2]; [8] 97% | [2]; at 50.0 µM 88% | [3]; [7] 88% | [3]; [8] 95% | [3]; at 50.0 µM 87.8% | [4]; [8] 83% | [4]; at 50.0 µM 81.6% | [5]; [8] 89% | [5]; at 50.0 µM 84.3% | [6]; [7] 76% | [6]; [8] 96% | [6]; at 50.0 µM 82.3%
inactive: [1]; [7] 64% | [4]; [7] 55% | [5]; [7] 62%

O=[N+]([O-])/C=C/c1ccc(Cl)cc1
inactive: [2]; [7] 59% | [3]; [7] 54% | [4]; [7] 19% | [5]; [7] 45%
active: [1]; [7] 79% | [1]; [8] 99% | [1]; at 50.0 µM 99% | [2]; [8] 100% | [2]; at 50.0 µM 99.8% | [3]; [8] 100% | [3]; at 50.0 µM 99.5% | [4]; [8] 99% | [4]; at 50.0 µM 99% | [5]; [8] 99% | [5]; at 50.0 µM 99.5% | [6]; [7] 80% | [6]; [8] 99% | [6]; at 50.0 µM 99.5%

Nc1ccc(Br)cc1C(=O)c1ccccc1
inactive: [1]; [7] 12% | [2]; [7] 11% | [3]; [7] 32% | [4]; [7] 12% | [5]; [7] 6% | [6]; [7] 14%
active: [1]; [8] 95% | [1]; at 50.0 µM 99% | [2]; [8] 97% | [2]; at 50.0 µM 99% | [3]; [8] 98% | [3]; at 50.0 µM 99.2% | [4]; [8] 95% | [4]; at 50.0 µM 92.5% | [5]; [8] 96% | [5]; at 50.0 µM 94% | [6]; [8] 95% | [6]; at 50.0 µM 99.2%

C1=C[N-]c2c3c(ccc2=C1)=CC=C[N-]3.C1=C[N-]c2c3c(ccc2=C1)=CC=C[N-]3.F[P-](F)(F)(F)(F)F.[Cu+2]
active: [1]; [8] 98% | [1]; at 50.0 µM 99.3% | [2]; [8] 99% | [2]; at 50.0 µM 99.5% | [3]; [8] 99% | [3]; at 50.0 µM 99.5% | [4]; [8] 98% | [4]; at 50.0 µM 98.8% | [5]; [8] 99% | [5]; at 50.0 µM 99.2% | [6]; [8] 99% | [6]; at 50.0 µM 99.1%
inactive: [1]; [7] 56% | [2]; [7] 52% | [3]; [7] 47% | [4]; [7] 51% | [5]; [7] 48% | [6]; [7] 53%

N#C[S-].[La+3].c1ccc(-c2ccccn2)nc1.c1ccc(-c2ccccn2)nc1.c1ccc(-c2ccccn2)nc1
active: [1]; [8] 98% | [1]; at 50.0 µM 91.5% | [2]; [8] 99% | [2]; at 50.0 µM 93.8% | [3]; [8] 99% | [3]; at 50.0 µM 93% | [4]; [8] 90% | [4]; at 50.0 µM 91.9% | [5]; [8] 99% | [5]; at 50.0 µM 92% | [6]; [8] 99% | [6]; at 50.0 µM 91.3%
inactive: [1]; [7] 61% | [2]; [7] 41% | [3]; [7] 46% | [4]; [7] 33% | [5]; [7] 60% | [6]; [7] 56%
